According to PubChem BioAssay (Tox21):
Results filed as inconclusive are left out. Calls of active or inactive are those of the source. Unless noted, the call rests on the fitted dose curve; in most records, active means well fitted curve in the direction sought with a large enough effect in the repeat runs; inconclusive means weak or mixed curves; inactive means no such curve, though single readings can be large; an effect the other way counts as inactive or inconclusive.

Experiments:
[1] = qHTS assay to test for compound auto fluorescence at 535 nm (green) in HEK293 cells (AID 720680)
[2] = qHTS assay to test for compound auto fluorescence at 535 nm (green) in HEK293 cell free culture (AID 720682)
In short: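 Intrinsic compound fluorescence is measured in culture medium containing 10% FBS, with excitation at 485 nm and detection at 535 nm, referenced to fluorescein.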

[3] = qHTS assay to test for compound auto fluorescence at 590 nm (red) in HEK293 cell free culture (AID 720683)
In short: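 Cell-free wells of DMEM with 10% FBS received compound, and intrinsic fluorescence was read at excitation/emission 540/590 nm. Values expressed as equivalence to Rose Bengal sodium.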

[4] = qHTS assay to test for compound auto fluorescence at 590 nm (red) in HepG2 cell free culture (AID 720684)
In short: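 Compounds are added to culture medium (MEM, 10% FBS) lacking cells, then fluorescence is read at excitation 540 nm, emission 590 nm, with Rose Bengal sodium as the equivalency standard.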

[5] = qHTS assay to test for compound auto fluorescence at 460 nm (blue) in HepG2 cell free culture (AID 720685)
In short: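 Compound (23 nL) or DMSO pinned into cell-free MEM with 10% FBS; blue fluorescence read at 405/460 nm excitation/emission, expressed as auto-fluorescence equivalency to triamterene.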

[6] = qHTS assay to test for compound auto fluorescence at 460 nm (blue) in HepG2 cells (AID 720687)
In short: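 HepG2 cells in MEM with 10% FBS, attached overnight at 37 C, were exposed to compound or DMSO for 1 hr at 37 C, 5% CO2. Blue fluorescence was read at 405/460 nm, with triamterene as reference fluorophore.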

[7] = qHTS assay to identify small molecule antagonists of the glucocorticoid receptor (GR) signaling pathway - cell viability counter screen (AID 720693); further: nearly all actives have a fitted effect of over 55% in size
[8] = qHTS assay for identifying genotoxic compounds that show differential cytotoxicity against isogenic chicken DT40 cell lines with known DNA damage response pathways - wild type cell line (AID 743012); further: nearly all actives have a fitted effect of over 60% in size; further: potency means the concentration at half of the fitted maximal effect
In short: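 First, wild type DT40 cells were plated at 300 per well and equilibrated about 0.5 h at 37 C/5% CO2. Next, compounds in DMSO were added and exposure lasted 40 h. Finally, CellTiter-Glo was added for 30 min at room temperature and luminescence recorded.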

[9] = qHTS assay for identifying genotoxic compounds that show differential cytotoxicity against isogenic chicken DT40 cell lines with known DNA damage response pathways - Rev3 mutant cell line (AID 743014); further: nearly all actives have a fitted effect of over 55% in size; further: potency means the concentration at half of the fitted maximal effect
[10] = qHTS assay for identifying genotoxic compounds that show differential cytotoxicity against isogenic chicken DT40 cell lines with known DNA damage response pathways - Rad54/Ku70 mutant cell line (AID 743015); further: nearly all actives have a fitted effect of over 60% in size; further: potency means the concentration at half of the fitted maximal effect
[11] = qHTS assay to identify small molecule antagonists of the androgen receptor (AR) signaling pathway - cell viability counter screen (AID 743033; further: nearly all actives have a fitted effect of over 45% in size)
[12] = qHTS assay to identify small molecule antagonists of the androgen receptor (AR) signaling pathway using the MDA cell line - cell viability counter screen (AID 743041; further: nearly all actives have a fitted effect of over 45% in size)
In short: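 Same-well cytotoxicity was assessed by CellTiter-Fluor in MDA-kb2 AR-luc cells after 16 h of compound treatment under R1881 agonism.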

[13] = qHTS assay to test for compound auto fluorescence at 535 nm (green) in HepG2 cell free culture (AID 720686)
[14] = biological target: Glucocorticoid receptor (Homo sapiens) (UniProt P04150); test: qHTS assay to identify small molecule agonists of the glucocorticoid receptor (GR) signaling pathway (AID 720691; active means well fitted activation curve with a large enough effect in the signal ratio in the repeat runs, not every such curve was filed as active; the % refers to the signal ratio)
In short: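 qHTS in GR-bla HeLa cells: 4 h settling at 37 C/5% CO2, 18 h compound incubation at 37 C, 2 h LiveBLAzer B/G FRET substrate at room temperature, fluorescence intensity measured.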

[15] = biological target: Glucocorticoid receptor (Homo sapiens) (UniProt P04150); test: qHTS assay to identify small molecule antagonists of the glucocorticoid receptor (GR) signaling pathway (AID 720692; active means well fitted inhibition curve with a large enough effect in the signal ratio in the repeat runs, not every such curve was filed as active; the % refers to the signal ratio)
In short: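 Inhibition of glucocorticoid signalling is measured in HeLa cells with a GRE-controlled beta-lactamase reporter; cells are co-treated with compound and 5 nM dexamethasone (final) for 18 h before FRET substrate readout.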

[16] = biological target: Androgen receptor (Homo sapiens) (UniProt P10275); test: qHTS assay to identify small molecule antagonists of the androgen receptor (AR) signaling pathway (AID 743035; active means well fitted inhibition curve with a large enough effect in the signal ratio in the repeat runs, not every such curve was filed as active; the % refers to the signal ratio)
In short: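 Beta-lactamase FRET read (2 h RT incubation with LiveBLAzer B/G) following 16 h of compound plus R1881 treatment of AR-UAS-bla HEK293 cells, which had been pre-incubated 4 h at 37C.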

[17] = biological target: Androgen receptor (Homo sapiens) (UniProt P10275); test: qHTS assay to identify small molecule agonists of the androgen receptor (AR) signaling pathway using the MDA cell line (AID 743040; further: nearly all actives have a fitted effect of over 20% in size)
In short: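 Human breast carcinoma MDA-kb2 reporter cells (MMTV-luc, AR/GR elements) were treated for 16 h at 37C in 0% CO2 following a 5 h settling period. Signal was quantified by ONE-Glo luminescence.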

[18] = biological target: Androgen receptor (Homo sapiens) (UniProt P10275); test: qHTS assay to identify small molecule antagonists of the androgen receptor (AR) signaling pathway using the MDA cell line (AID 743042; further: nearly all actives have a fitted effect of over 55% in size)
In short: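 MDA-kb2 breast carcinoma cells carrying MMTV-luciferase (AR/GR responsive) were co-treated with compounds and the agonist R1881 for 16 h at 37C. Inhibition read as ONE-Glo luminescence; CellTiter-Fluor fluorescence measured in parallel for cytotoxicity.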
On the % scale 0 is the no-effect control and ±100 the full control effect.

Glucocorticoid receptor (Homo sapiens), sequence (P04150 whole entry, looked up): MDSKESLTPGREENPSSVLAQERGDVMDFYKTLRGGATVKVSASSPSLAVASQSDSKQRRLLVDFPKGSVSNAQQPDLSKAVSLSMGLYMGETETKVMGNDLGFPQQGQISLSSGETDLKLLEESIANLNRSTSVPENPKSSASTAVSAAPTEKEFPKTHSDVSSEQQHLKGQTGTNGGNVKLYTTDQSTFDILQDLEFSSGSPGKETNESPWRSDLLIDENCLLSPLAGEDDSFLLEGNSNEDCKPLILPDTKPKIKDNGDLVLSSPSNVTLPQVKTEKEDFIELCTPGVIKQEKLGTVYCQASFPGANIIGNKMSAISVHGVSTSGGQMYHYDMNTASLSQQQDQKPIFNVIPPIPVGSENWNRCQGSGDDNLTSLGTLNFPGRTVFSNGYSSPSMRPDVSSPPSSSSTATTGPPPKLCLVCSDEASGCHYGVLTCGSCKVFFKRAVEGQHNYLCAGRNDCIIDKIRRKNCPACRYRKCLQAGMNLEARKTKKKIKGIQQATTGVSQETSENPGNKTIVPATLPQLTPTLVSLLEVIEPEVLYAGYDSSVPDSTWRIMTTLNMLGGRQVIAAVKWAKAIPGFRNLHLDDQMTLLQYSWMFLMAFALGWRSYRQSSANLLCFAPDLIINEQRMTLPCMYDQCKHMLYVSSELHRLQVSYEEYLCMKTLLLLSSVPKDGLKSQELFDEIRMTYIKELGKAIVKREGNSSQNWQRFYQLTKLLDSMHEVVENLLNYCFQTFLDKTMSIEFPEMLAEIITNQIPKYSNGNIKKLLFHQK
Androgen receptor (Homo sapiens), sequence (P10275 whole entry, looked up): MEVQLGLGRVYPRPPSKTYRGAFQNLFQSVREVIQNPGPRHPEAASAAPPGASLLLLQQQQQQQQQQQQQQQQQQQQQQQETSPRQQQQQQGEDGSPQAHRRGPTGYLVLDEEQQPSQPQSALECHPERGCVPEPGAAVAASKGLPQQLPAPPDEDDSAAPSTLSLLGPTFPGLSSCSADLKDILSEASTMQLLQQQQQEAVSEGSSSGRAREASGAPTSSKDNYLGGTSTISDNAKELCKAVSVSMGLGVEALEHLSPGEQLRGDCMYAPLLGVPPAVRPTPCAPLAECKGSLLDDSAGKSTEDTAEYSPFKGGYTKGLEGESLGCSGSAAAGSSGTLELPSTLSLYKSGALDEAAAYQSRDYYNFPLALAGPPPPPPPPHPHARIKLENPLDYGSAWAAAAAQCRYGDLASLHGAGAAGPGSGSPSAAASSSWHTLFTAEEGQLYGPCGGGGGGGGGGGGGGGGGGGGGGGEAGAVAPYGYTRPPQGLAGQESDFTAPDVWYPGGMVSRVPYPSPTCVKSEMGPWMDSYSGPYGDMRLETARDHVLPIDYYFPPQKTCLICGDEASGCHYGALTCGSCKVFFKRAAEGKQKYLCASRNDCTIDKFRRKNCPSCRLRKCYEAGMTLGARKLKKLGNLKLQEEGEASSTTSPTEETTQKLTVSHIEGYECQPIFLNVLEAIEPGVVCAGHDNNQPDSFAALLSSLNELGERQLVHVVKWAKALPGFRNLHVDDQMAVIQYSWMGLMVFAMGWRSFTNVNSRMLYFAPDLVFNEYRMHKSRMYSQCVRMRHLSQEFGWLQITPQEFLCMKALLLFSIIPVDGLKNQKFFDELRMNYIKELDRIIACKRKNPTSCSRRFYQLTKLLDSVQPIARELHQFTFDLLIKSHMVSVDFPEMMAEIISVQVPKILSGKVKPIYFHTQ

O=C(O)[C@H](O)c1ccccc1
inactive: outcome [1] | outcome [2] | outcome [3] | outcome [4] | outcome [5] | outcome [6] | outcome [7] | Potency [8] | Potency [9] | Potency [10] | outcome [11] | Potency [12]

NCc1ccc(S(N)(=O)=O)cc1
inactive: fluorescence, % of fluorescein [1] 0.0433% [at 18.6 µM] | activity change [2] -0.0097% [at 18.6 µM] | fluorescence, % of fluorescent control [3] 0.469% [at 18.6 µM] | fluorescence, % of Rose Bengal [4] 0.496% [at 18.6 µM] | fluorescence, % of fluorescent control [5] 0.0628% [at 18.6 µM] | fluorescence, % of fluorescent control [6] 0.0103% [at 18.6 µM] | outcome [7] | Potency [8] | Potency [9] | Potency [10] | Potency [12]

CCOC(CN1CCN(CC(C)C(=O)c2ccccc2)CC1)c1ccccc1 (stereo not drawn)
active: Potency [8] 10.6 µM | Potency [9] 13.3 µM | Potency [10] 18.8 µM
inactive: outcome [1] | outcome [2] | outcome [3] | outcome [4] | outcome [5] | outcome [13] | outcome [6] | Potency [14] | outcome [7] | outcome [11]

C=CCCCCCCCC
inactive: outcome [1] | outcome [2] | outcome [3] | outcome [4] | outcome [5] | outcome [13] | Potency [14] | outcome [15] | outcome [7] | Potency [8] | Potency [9] | Potency [10] | outcome [11] | Potency [12]

CCC(=O)c1c(O)cc(O)cc1O
inactive: outcome [1] | outcome [2] | outcome [3] | outcome [4] | outcome [5] | outcome [6] | Potency [14] | outcome [15] | outcome [7] | Potency [8] | Potency [9] | Potency [10] | outcome [16] | Potency [17] | Potency [12] | outcome [18]

Cn1nnc2c(C(N)=O)ncn2c1=O
inactive: outcome [1] | outcome [3] | outcome [4] | outcome [5] | outcome [13] | outcome [6] | outcome [7] | Potency [8] | Potency [9] | Potency [10] | outcome [11] | Potency [12]
